Assay results as given in PubChem BioAssay (EPA / NIEHS).
Active and inactive are the calls of the source. The calls were made as follows: active = hit-call score of the fitted dose curve at least 0.9, where 1 is the maximum; inactive = score below 0.9.

Legend:
Details in all cases: mRNA level, 48 h; actives raise or lower the signal
[1] = read-out: MicroRNA 122 (MIR122), gene 406906; experiment: LTEA_HepaRG_MIR122: Life Technologies and Expression Analysis (LTEA) Assay for MicroRNA 122 (MIR122) using HepaRG (AID 2283516); also: the transcript read is the microRNA miR-122
How it was run: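 Differentiated human HepaRG cells in serum-free induction medium exposed 48 h to 8 half-log concentrations from 100 uM in 0.5% DMSO, duplicate. MIR122 quantified by Fluidigm TaqMan qRT-PCR, normalised to ACTB, GAPDH, POLR2A; fold change fitted bidirectionally versus DMSO.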

[2] = read-out: matrix metalloproteinase-10 (MMP10), MMP10 (gene 4319); experiment: LTEA_HepaRG_MMP10: Life Technologies and Expression Analysis (LTEA) Assay for matrix metalloproteinase-10 (MMP10) using HepaRG (AID 2283517)
How it was run: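 HepaRG, collagen I, ~100,000 cells/well; serum-free induction medium; 48 h exposure, duplicate, 8-pt half-log to 100 uM, 0.5% DMSO. Readout: TaqMan qRT-PCR, normalized to ACTB/GAPDH/POLR2A; bidirectional fit vs DMSO.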

MYC, MYC (gene 4609) = experiment: LTEA_HepaRG_MYC: Life Technologies and Expression Analysis (LTEA) Assay for MYC using HepaRG (AID 2283518)
How it was run: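 Differentiated HepaRG cells exposed 48 h in serum-free induction medium to 8 concentrations (top 100 uM, half-log steps; 0.5% DMSO), duplicate. MYC mRNA measured by Fluidigm qRT-PCR, normalized to ACTB, GAPDH, POLR2A; bidirectional fit versus DMSO.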

[3] = read-out: matrix metalloproteinase-3 (MMP3), MMP3 (gene 4314); experiment: LTEA_HepaRG_MMP3: Life Technologies and Expression Analysis (LTEA) Assay for matrix metalloproteinase-3 (MMP3) using HepaRG (AID 2283519)
How it was run: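 Differentiated human HepaRG cells, plated 48 h on collagen I, were exposed in duplicate for 48 h in serum-free induction medium to eight half-log concentrations up to 100 uM in 0.5% DMSO. MMP3 mRNA was quantified by TaqMan qRT-PCR, normalised to ACTB, GAPDH and POLR2A.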

[4] = read-out: Paternally Expressed 10 (PEG10), PEG10 (gene 23089); experiment: LTEA_HepaRG_PEG10: Life Technologies and Expression Analysis (LTEA) Assay for Paternally Expressed 10 (PEG10) using HepaRG (AID 2283520)
How it was run: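 Differentiated HepaRG cells exposed 48 h in serum-free induction medium to eight half-log concentrations topping at 100 uM, 0.5% DMSO, in duplicate. PEG10 mRNA quantified by TaqMan qRT-PCR, normalized to ACTB, GAPDH and POLR2A; bidirectional fit versus DMSO.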

[5] = read-out: Nuclear factor NF-kappa-B p105 subunit (Homo sapiens) (UniProt P19838); experiment: LTEA_HepaRG_NFKB1: Life Technologies and Expression Analysis (LTEA) Assay for Nuclear Factor Kappa B Subunit 1 (NFKB1) using HepaRG (AID 2283521)
How it was run: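 Differentiated human HepaRG cells in serum-free induction medium with 0.5% DMSO were exposed for 48 h to eight half-log concentrations, top 100 uM, in duplicate. NFKB1 mRNA measured by Fluidigm TaqMan qRT-PCR, normalised to ACTB, GAPDH and POLR2A; bidirectional fit versus DMSO.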

[6] = read-out: Protein phosphatase 2A (PPP2R4), PTPA (gene 5524); experiment: LTEA_HepaRG_PPP2R4: Life Technologies and Expression Analysis (LTEA) Assay for Protein phosphatase 2A (PPP2R4) using HepaRG (AID 2283522)
How it was run: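 Differentiated human HepaRG cells in serum-free induction medium were exposed 48 h to 8 concentrations (top 100 µM, half-log steps, duplicate) in 0.5% DMSO. PPP2R4 mRNA was measured by TaqMan qRT-PCR, normalised to ACTB, GAPDH and POLR2A, and fitted bidirectionally versus DMSO.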

[7] = read-out: Phosphatase and tensin (PTEN), PTEN (gene 5728); experiment: LTEA_HepaRG_PTEN: Life Technologies and Expression Analysis (LTEA) Assay for Phosphatase and tensin (PTEN) using HepaRG (AID 2283523)
How it was run: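 Differentiated human HepaRG cells, plated 48 h then switched to serum-free induction medium, were exposed in duplicate for 48 h to eight half-log concentrations up to 100 uM in 0.5% DMSO. PTEN mRNA measured by TaqMan qRT-PCR, normalized to ACTB/GAPDH/POLR2A, bidirectional fit versus DMSO.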

[8] = read-out: solute carrier (SLC22A1), SLC22A1 (gene 6580); experiment: LTEA_HepaRG_SLC22A1: Life Technologies and Expression Analysis (LTEA) Assay for solute carrier (SLC22A1) using HepaRG (AID 2283524)
How it was run: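 Human HepaRG cells were plated 48 h, switched to serum-free induction medium, then exposed in duplicate for 48 h to 8-point half-log series from 100 uM in 0.5% DMSO. SLC22A1 mRNA measured by qRT-PCR, normalized to ACTB/GAPDH/POLR2A, fitted bidirectionally versus DMSO.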

[9] = read-out: Pyruvate Dehydrogenase Kinase 4 (PDK4), PDK4 (gene 5166); experiment: LTEA_HepaRG_PDK4: Life Technologies and Expression Analysis (LTEA) Assay for Pyruvate Dehydrogenase Kinase 4 (PDK4) using HepaRG (AID 2283525)
How it was run: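 Differentiated human HepaRG cells, pre-cultured 48 h, were exposed in duplicate for 48 h in serum-free induction medium to eight half-log concentrations up to 100 uM in 0.5% DMSO. PDK4 mRNA was quantified by qRT-PCR, normalized to ACTB, GAPDH and POLR2A, bidirectional fitting versus DMSO.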

[10] = read-out: NAD(P)H dehydrogenase [quinone] 1 (NQO1), NQO1 (gene 1728); experiment: LTEA_HepaRG_NQO1: Life Technologies and Expression Analysis (LTEA) Assay for NAD(P)H dehydrogenase [quinone] 1 (NQO1) using HepaRG (AID 2283526)
How it was run: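 Differentiated human HepaRG cells in serum-free induction medium, dosed in duplicate for 48 h at 8 half-log concentrations up to 100 uM in 0.5% DMSO. NQO1 mRNA by qRT-PCR normalized to ACTB, GAPDH, POLR2A; bidirectional fit versus DMSO baseline.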

[11] = read-out: Nuclear factor erythroid 2-related factor 2 (Homo sapiens) (UniProt Q16236); experiment: LTEA_HepaRG_NFE2L2: Life Technologies and Expression Analysis (LTEA) Assay for Nuclear factor erythroid 2-related factor 2 (NFE2L2) Transcription Factor using HepaRG (AID 2283527)
How it was run: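 Differentiated human HepaRG cells in serum-free induction medium were exposed for 48 h to eight concentrations (top 100 uM, half-log dilutions, 0.5% DMSO), in duplicate. NFE2L2 mRNA was quantified by TaqMan qRT-PCR, normalized to ACTB, GAPDH and POLR2A, with bidirectional fitting versus DMSO.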

[12] = read-out: succinate dehydrogenase complex iron sulfur subunit B (SDHB), SDHB (gene 6390); experiment: LTEA_HepaRG_SDHB: Life Technologies and Expression Analysis (LTEA) Assay for succinate dehydrogenase complex iron sulfur subunit B (SDHB) using HepaRG (AID 2283528)
How it was run: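 HepaRG cells (~100,000/well, plated 48 h) exposed in duplicate for 48 h in serum-free induction medium to 8-point half-log series from 100 uM in 0.5% DMSO; mRNA by qRT-PCR normalised to ACTB, GAPDH, POLR2A; bidirectional fit versus DMSO.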

[13] = read-out: Signal transducer and activator of transcription 3 (Homo sapiens) (UniProt P40763); experiment: LTEA_HepaRG_STAT3: Life Technologies and Expression Analysis (LTEA) Assay for Signal transducer and activator of transcription (STAT3) using HepaRG (AID 2283529)
How it was run: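 Differentiated human HepaRG cells in serum-free induction medium were exposed in duplicate for 48 h to eight half-log concentrations up to 100 uM in 0.5% DMSO. STAT3 mRNA was quantified by TaqMan qRT-PCR, normalized to ACTB, GAPDH and POLR2A, and fitted bidirectionally against DMSO.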

[14] = read-out: solute carrier (SLCO1B1), SLCO1B1 (gene 10599); experiment: LTEA_HepaRG_SLCO1B1: Life Technologies and Expression Analysis (LTEA) Assay for solute carrier (SLCO1B1) using HepaRG (AID 2283530)
How it was run: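 Differentiated human HepaRG cells were exposed for 48 h in serum-free induction medium to eight half-log concentrations, top 100 uM, in 0.5% DMSO. SLCO1B1 mRNA was measured by qRT-PCR, normalized to ACTB, GAPDH and POLR2A, and fitted bidirectionally against DMSO.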

[15] = read-out: sulfotransferase 2A1 (SULT2A1), SULT2A1 (gene 6822); experiment: LTEA_HepaRG_SULT2A1: Life Technologies and Expression Analysis (LTEA) Assay for sulfotransferase 2A1 (SULT2A1) using HepaRG (AID 2283531)
How it was run: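 HepaRG human liver cells, 48 h exposure in serum-free induction medium to 8 half-log concentrations topping at 100 µM (0.5% DMSO), duplicate wells. SULT2A1 mRNA measured by TaqMan qRT-PCR, normalized to ACTB/GAPDH/POLR2A; bidirectional fit against DMSO.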

[16] = read-out: Transforming Growth Factor (TGFA), TGFA (gene 7039); experiment: LTEA_HepaRG_TGFA: Life Technologies and Expression Analysis (LTEA) Assay for Transforming Growth Factor (TGFA) using HepaRG (AID 2283532)
How it was run: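 Differentiated human HepaRG cells, plated 48 h then switched to serum-free induction medium, were exposed in duplicate for 48 h to 8-point half-log series from 100 uM in 0.5% DMSO. TGFA mRNA measured by qRT-PCR, normalized to ACTB/GAPDH/POLR2A, bidirectional fit versus DMSO.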

[17] = read-out: Transforming Growth Factor (TGFB1), TGFB1 (gene 7040); experiment: LTEA_HepaRG_TGFB1: Life Technologies and Expression Analysis (LTEA) Assay for Transforming Growth Factor (TGFB1) Transporter using HepaRG (AID 2283533)
How it was run: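 Differentiated HepaRG cells exposed 48 hr in serum-free induction medium to eight half-log concentrations up to 100 uM (0.5% DMSO), duplicate; TGFB1 mRNA by TaqMan qRT-PCR normalised to ACTB, GAPDH, POLR2A; bidirectional fit against DMSO.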

TIMP1, TIMP1 (gene 7076) = experiment: LTEA_HepaRG_TIMP1: Life Technologies and Expression Analysis (LTEA) Assay for TIMP1 using HepaRG (AID 2283534);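 also: TaqMan qRT-PCR signal normalized to ACTB GAPDH and POLR2A housekeeping genes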
How it was run: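 Differentiated HepaRG cells exposed 48 h in serum-free induction medium, duplicates, eight half-log concentrations from 100 uM in 0.5% DMSO. TIMP1 mRNA by qRT-PCR normalized to ACTB, GAPDH, POLR2A; bidirectional fitting against DMSO.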

[18] = read-out: Tumor necrosis factor receptor 1 (TNFRSF1A), TNFRSF1A (gene 7132); experiment: LTEA_HepaRG_TNFRSF1A: Life Technologies and Expression Analysis (LTEA) Assay for Tumor necrosis factor receptor 1 (TNFRSF1A) using HepaRG (AID 2283535)
How it was run: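 Differentiated HepaRG cells in serum-free induction medium, exposed 48 h in duplicate to 8 half-log concentrations up to 100 uM in 0.5% DMSO. TNFRSF1A mRNA by Fluidigm TaqMan qRT-PCR, normalized to ACTB, GAPDH, POLR2A; bidirectional fit.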

Measured: AC50

Nuclear factor NF-kappa-B p105 subunit (Homo sapiens), sequence (P19838 whole entry, looked up): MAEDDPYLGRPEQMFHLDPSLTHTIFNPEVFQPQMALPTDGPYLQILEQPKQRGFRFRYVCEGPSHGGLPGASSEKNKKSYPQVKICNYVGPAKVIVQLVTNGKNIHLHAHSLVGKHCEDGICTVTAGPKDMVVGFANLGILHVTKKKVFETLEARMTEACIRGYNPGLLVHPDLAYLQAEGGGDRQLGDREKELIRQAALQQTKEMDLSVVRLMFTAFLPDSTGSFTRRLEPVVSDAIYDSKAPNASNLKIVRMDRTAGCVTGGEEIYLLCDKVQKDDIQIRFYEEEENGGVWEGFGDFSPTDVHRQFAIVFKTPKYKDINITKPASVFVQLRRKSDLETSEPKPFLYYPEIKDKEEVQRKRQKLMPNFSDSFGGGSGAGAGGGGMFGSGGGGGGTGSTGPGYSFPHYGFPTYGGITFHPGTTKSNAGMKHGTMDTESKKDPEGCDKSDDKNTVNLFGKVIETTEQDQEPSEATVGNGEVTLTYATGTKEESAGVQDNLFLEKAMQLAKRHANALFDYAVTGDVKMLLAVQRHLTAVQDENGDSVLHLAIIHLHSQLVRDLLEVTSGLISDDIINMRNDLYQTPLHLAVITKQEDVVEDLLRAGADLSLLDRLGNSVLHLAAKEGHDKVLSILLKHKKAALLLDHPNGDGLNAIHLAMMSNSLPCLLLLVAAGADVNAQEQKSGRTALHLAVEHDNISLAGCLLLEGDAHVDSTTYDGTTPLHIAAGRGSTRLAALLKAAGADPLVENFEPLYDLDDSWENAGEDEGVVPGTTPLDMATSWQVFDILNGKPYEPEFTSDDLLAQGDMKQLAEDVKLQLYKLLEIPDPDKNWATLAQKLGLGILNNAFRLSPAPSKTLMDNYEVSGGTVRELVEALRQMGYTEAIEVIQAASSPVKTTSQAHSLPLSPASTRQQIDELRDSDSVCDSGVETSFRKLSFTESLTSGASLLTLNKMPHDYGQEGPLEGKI
Signal transducer and activator of transcription 3 (Homo sapiens), sequence (P40763 whole entry, looked up): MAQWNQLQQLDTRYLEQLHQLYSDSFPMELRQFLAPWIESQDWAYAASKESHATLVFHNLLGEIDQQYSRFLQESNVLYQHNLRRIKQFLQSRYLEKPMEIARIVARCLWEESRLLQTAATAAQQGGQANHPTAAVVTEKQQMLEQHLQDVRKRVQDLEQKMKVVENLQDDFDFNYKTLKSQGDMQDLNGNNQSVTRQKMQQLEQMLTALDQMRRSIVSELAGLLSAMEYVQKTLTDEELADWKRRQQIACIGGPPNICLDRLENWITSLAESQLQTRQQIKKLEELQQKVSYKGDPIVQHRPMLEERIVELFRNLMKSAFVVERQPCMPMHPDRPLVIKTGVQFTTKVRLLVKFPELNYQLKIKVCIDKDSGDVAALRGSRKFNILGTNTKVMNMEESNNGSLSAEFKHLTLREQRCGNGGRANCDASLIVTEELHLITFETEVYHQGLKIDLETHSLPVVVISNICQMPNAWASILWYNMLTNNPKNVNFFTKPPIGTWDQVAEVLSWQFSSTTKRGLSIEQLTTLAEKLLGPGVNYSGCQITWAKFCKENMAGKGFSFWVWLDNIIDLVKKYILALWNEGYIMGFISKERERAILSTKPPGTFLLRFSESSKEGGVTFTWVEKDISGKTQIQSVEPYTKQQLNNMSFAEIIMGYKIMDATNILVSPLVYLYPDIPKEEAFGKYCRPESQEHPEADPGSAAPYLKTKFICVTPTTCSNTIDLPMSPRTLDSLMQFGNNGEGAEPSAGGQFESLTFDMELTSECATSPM
Nuclear factor erythroid 2-related factor 2 (Homo sapiens), sequence (Q16236 whole entry, looked up): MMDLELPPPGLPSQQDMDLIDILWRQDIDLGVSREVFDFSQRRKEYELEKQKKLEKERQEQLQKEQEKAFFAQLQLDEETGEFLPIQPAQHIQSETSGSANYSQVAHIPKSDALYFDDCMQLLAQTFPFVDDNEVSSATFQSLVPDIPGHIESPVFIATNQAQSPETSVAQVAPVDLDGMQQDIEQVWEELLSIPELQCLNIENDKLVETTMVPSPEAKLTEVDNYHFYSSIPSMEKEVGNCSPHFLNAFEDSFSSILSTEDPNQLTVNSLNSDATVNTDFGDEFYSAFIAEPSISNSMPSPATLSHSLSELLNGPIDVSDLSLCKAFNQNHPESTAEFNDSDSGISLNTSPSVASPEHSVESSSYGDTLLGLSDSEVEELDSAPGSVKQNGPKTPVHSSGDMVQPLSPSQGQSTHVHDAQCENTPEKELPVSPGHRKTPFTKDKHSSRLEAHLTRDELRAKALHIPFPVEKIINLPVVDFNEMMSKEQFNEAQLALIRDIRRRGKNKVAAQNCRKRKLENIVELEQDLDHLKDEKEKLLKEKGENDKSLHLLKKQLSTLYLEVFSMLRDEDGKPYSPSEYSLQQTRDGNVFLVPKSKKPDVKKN

CC(=O)S[C@H](C(=O)N[C@H]1Cc2ccccc2[C@H]2CCC[C@@H](C(=O)O)N2C1=O)C(C)C
inactive: [1] | [2] | MYC, MYC (gene 4609) | [3] | [4] | [5] | [6] | [7] | [8] | [9] | [10] | [11] | [12] | [13] | [14] | [15] | [16] | [17] | TIMP1, TIMP1 (gene 7076) | [18]

OCC(O)CO
active: [5] 1.06 µM
inactive: [1] | [2] | MYC, MYC (gene 4609) | [3] | [4] | [6] | [7] | [8] | [9] | [10] | [12] | [13] | [14] | [15] | [16] | [17] | TIMP1, TIMP1 (gene 7076) | [18]

Cc1cc(Cc2ccc(N)c(C)c2)ccc1N
inactive: [1] | [2] | MYC, MYC (gene 4609) | [3] | [4] | [5] | [6] | [7] | [8] | [9] | [10] | [11] | [12] | [13] | [14] | [15] | [16] | [17] | TIMP1, TIMP1 (gene 7076) | [18]

CCCCc1nc2cccnc2n1Cc1ccc(-c2ccccc2-c2nnn[nH]2)cc1
active: [3] 50 µM | [4] 74.6 µM | [8] 65.5 µM | [9] 28.6 µM
inactive: [1] | [2] | MYC, MYC (gene 4609) | [5] | [6] | [7] | [10] | [12] | [13] | [14] | [15] | [16] | TIMP1, TIMP1 (gene 7076) | [18]

OCC(CO)n1cnc(-c2ccc(F)cc2)c1-c1ccnc(Oc2ccccc2)n1
inactive: [1] | [2] | MYC, MYC (gene 4609) | [4] | [5] | [6] | [7] | [8] | [9] | [10] | [12] | [13] | [14] | [15] | [16] | TIMP1, TIMP1 (gene 7076) | [18]
active: [3] 13.5 µM | [11] 33.8 µM

CCCCCCC(CCCCCCCCCCC(=O)OCC(COC(C)=O)OC(C)=O)OC(C)=O (stereo not drawn)
inactive: [1] | [2] | MYC, MYC (gene 4609) | [3] | [4] | [5] | [6] | [7] | [8] | [9] | [10] | [11] | [12] | [13] | [14] | [15] | [16] | TIMP1, TIMP1 (gene 7076) | [18]

Cc1cc(SC2=C(O)C[C@@](CCc3ccc(N)cc3)(C(C)C)OC2=O)c(C(C)(C)C)cc1CO
active: [8] 7.05 µM | [9] 13.5 µM | [15] 9.92 µM
inactive: [1] | [2] | MYC, MYC (gene 4609) | [3] | [4] | [5] | [6] | [7] | [10] | [12] | [13] | [14] | [16] | TIMP1, TIMP1 (gene 7076) | [18]
